Screens: PubChem, University of Kansas High Throughput Screening Laboratory
Pf apPOL inh – Pf-apPOL DNA polymerase inhibition | inhibition, % at 10 µM | Recombinant Pf-apPOL, molecular beacon fluorescence, 1.5 h | 0.25% of 210,000 active
mHTT-CaM PPI inh – mHTT-calmodulin interaction abrogation; P42858; AlphaScreen His-mHTT/GST-CaM binding, luminescence; inhibition, % at 15 µM; 3.6% of 190,000 active; AID 1671202
Numbers stand for hits; . = inactive; / = not tested or not shown; ! = a repeat was not active. Rows were chosen to be rich in hits. Some 3.5% of all compounds tested hit in one or more screens of this group. No stated cut-off is given here; in the data, active means inhibition above about 50%; inactive means the rest.

SMILES	Pf apPOL inh	mHTT-CaM PPI inh
O=C(NCCCc1ccccc1)C(=O)Nc1cc(F)ccc1F	.	.
O=C1CN(C(=O)c2ccccc2C(F)(F)F)C(c2ccccc2)c2cc(Cl)ccc2N1 (configuration not stated)	.	.
Cc1cc(C)c(C)c(S(=O)(=O)N2CCC(c3noc(-c4ccccc4)n3)CC2)c1C	.	.
Cc1c(NS(=O)(=O)c2ccc(Br)cc2)cccc1[N+](=O)[O-]	.	.
CC(C)n1c(=O)c(N2CCN(C(=O)c3ccccc3)CC2)nc2ccncc21	.	.
O=C(CSc1ccc(-c2ccccn2)nn1)Nc1nc2ccccc2s1	.	89
CCN1c2cc(Cl)ccc2C(=O)NC12CCN(C(=O)NCc1ccc(F)cc1)CC2	.	58
O=[N+]([O-])c1cccc(C=Nc2ccc(I)cc2)c1O	.	.
COc1ccc(C(=O)Nc2cnc3ccccc3c2)c(OC)c1OC	.	.
NC(=O)C1CCN(CC(=O)N2N=C(c3ccc(F)cc3)CC2c2ccccc2)CC1 (configuration not stated)	.	.
COc1ccc(Br)cc1C1C(C(=O)Nc2ccc(Cl)cc2)=C(C)Nc2ncnn21 (configuration not stated)	.	60.0
O=C1N=C(c2ccccc2)S/C1=C/c1ccccc1F	.	.
O=C1CC(NCc2ccccn2)C(=O)N1c1ccc(F)cc1 (configuration not stated)	.	100.3
CC(=O)N1CCN(C(=O)c2ccc(C(=O)O)cc2)CC1	.	.
CCNC(=O)c1cc(C)nc2ccc(CC)cc12	.	.
FC(F)(F)c1ccc2c(c1)Nc1ccccc1S2	.	/
CCC(=O)NC(c1ccc2c(c1)OCO2)c1cc(Cl)c2cccnc2c1O (configuration not stated)	.	96.0
O=C(Nc1nnc(CCS(=O)(=O)c2ccccc2)o1)C1COc2ccccc2O1 (configuration not stated)	.	65
O=C(NC(c1ccccc1)c1ccc2cccnc2c1O)c1ccccc1 (configuration not stated)	.	100
Cc1cc(C)cc(C(=O)Nc2c3c(nn2-c2ccc([N+](=O)[O-])cc2)CS(=O)(=O)C3)c1	.	.
O=C(Nc1nnc(-c2ccno2)o1)c1ccc2c(c1)OCO2	.	96.3
O=C1c2ccccc2C(=O)N1CSc1nnc2c(n1)[nH]c1ccccc12	.	.
CCOC(=O)COc1ccc2c(=O)c(Oc3ccc(C(=O)OC)cc3)coc2c1	.	.
COc1ccc(C(=O)N2CCC(COc3ccc(C(=O)N4CCCC4)cc3)CC2)c(C)c1	.	.
COc1ccc(CCNC(=O)COc2ccccc2C)cc1OC	.	.
SMILES	Pf apPOL inh	mHTT-CaM PPI inh
Cc1cc(C(c2ccccc2)c2cc(C)c(N)c(C)c2)cc(C)c1N	.	80.4
O=C(Nc1cccc(Cl)c1)N1CCn2cccc2C1Cc1ccccc1 (configuration not stated)	.	92
Cc1cccc([C@H]2[C@@H]3C=CC(C)C[C@@H]3C(=O)N2Cc2ccccc2)c1 (some centres not stated)	.	66.5
COc1cc([N+](=O)[O-])cc(C=Nc2ncccc2O)c1O	.	72
CCN1CCCc2cc(CCNC(=O)Nc3ccc(OC)c(OC)c3)ccc21	.	86
N#C/C(=C\c1ccc(O)c(Br)c1)c1nc(-c2cccc([N+](=O)[O-])c2)cs1	.	.
Cc1ccc(CNc2ccc3c(c2)ncn3C)cc1	.	.
C[C@@H](c1ccccc1)N1C[C@@H](COCc2ccccc2)Oc2cc(N3CC[C@@H](O)C3)ccc2S1(=O)=O	.	56.4
O=c1cc(C(F)(F)C(F)F)[nH]n1-c1ccccc1	.	.
CC(=O)Nc1ccc(NC(=O)c2c(Cl)cccc2Cl)c(C)c1	.	/
N#CC1=C(N)SC(N)=C(C#N)C1c1ccc(Cl)c([N+](=O)[O-])c1	.	77
O=C(Nc1ccc(-c2cn3c(n2)SCC3)cc1)c1cnn(-c2ccccc2)n1	.	.
O=C(CCc1c[nH]c2ccccc12)N1CCc2c(nc3cc(-c4ccccc4)[nH]n3c2=O)C1	.	.
CC1CCCCN1CCCN1C(=O)c2ccccc2C1C(=O)NC1CCCCC1 (configuration not stated)	.	.
COc1nccc(N2CCC(CC(=O)N(C)Cc3ccccc3)CC2)n1	.	.
COc1ccc(C(=O)Nc2ccc(I)cc2)c(OC)c1	.	.
CC1(C)CC(=O)C2=C(C1)N=C1c3ccccc3C(=O)C1C2c1ccccc1Cl (configuration not stated)	.	.
COc1ccc(CNC(=O)CCC(=O)N2CC3CCCN3c3ccccc32)c(OC)c1 (configuration not stated)	.	.
O=C1CCC(OCc2ccccc2)CCN1[C@H](CSc1ccccc1)Cc1ccccc1 (some centres not stated)	.	53
COc1cc(C(=O)Nc2ccc3oc(-c4ccc(C)cc4)nc3c2)cc(OC)c1OC	.	.
O=C(Nc1nnc(-c2ccno2)o1)c1cccs1	.	81.5
COc1ccc(C2=NC(c3ccc(OC)c(OC)c3)NC(c3ccccc3O)C2)cc1 (configuration not stated)	.	53.0
CCOc1cc(/C=C2/SC(=Nc3cccc(C(=O)O)c3)NC2=O)ccc1OC	.	51
c1cc(CN2CCN(c3cnn4c(C5CC5)nnc4c3)CC2)cs1	.	.
Cn1c(=O)c2ccnn2c2ccc(C(=O)NCc3ccccc3)cc21	.	.
SMILES	Pf apPOL inh	mHTT-CaM PPI inh
CCN(c1ccc(F)cc1)S(=O)(=O)c1ccc2[nH]cc(C(=O)NCCOC)c(=O)c2c1	.	.
COc1ccc(-c2nc3n(n2)C(c2ccc(Cl)cc2)C2=C(CCCC2=O)N3)cc1OC (configuration not stated)	.	.
O=C1c2ccccc2C(=O)c2c(NC3CCCCC3)ccc(NC3CCCCC3)c21	.	/
O=C(CSc1nc2ccccc2o1)Nc1ccccc1[N+](=O)[O-]	.	55
COc1cc(/C=C2\C(=O)Nc3ccc(Br)cc32)cc(OC)c1OC	.	.
CC(C)NC(=O)N1CCCC(c2cccc(C(=O)N3CCN(c4ccccn4)CC3)c2)C1 (configuration not stated)	.	.
CN(C1CCCCC1)S(=O)(=O)c1ccc(Cl)c(Cl)c1	.	.
COc1ccc(CCC(=O)N2CCCC2c2nc(-c3cccc(C)c3)no2)cc1 (configuration not stated)	.	.
Cc1cc(C)nc(Oc2c(Cl)cc(Cl)cc2Cl)n1	.	.
CC(C)Cc1ccc(S(=O)(=O)n2cc([N+](=O)[O-])cn2)cc1	.	100
Cn1c(=O)c2c(SCC(=O)NC3CCCCC3)nc(-c3cccs3)nc2n(C)c1=O	.	.
Cc1nn(C)c(C)c1NC(=O)c1ccccc1NS(=O)(=O)c1cc(C(F)(F)F)cc(C(F)(F)F)c1	.	/
Cc1cccc(NC(=O)Cc2nc(-c3ccccc3)n[nH]2)c1C	.	.
O=C(Nc1nnc(-c2ccno2)o1)c1ccc2ncsc2c1	57.1	90.0
Cc1ccc2c(Nc3cccc(C)c3C)c(-c3nc(C)no3)cnc2n1	.	.
CC(=O)Oc1cccc(C(=O)N2CCC(Cc3ccccc3)CC2)c1C	.	.
O=C1C(Nc2cccc(C(F)(F)F)c2)=C(n2nnc3ccccc32)C(=O)c2ccccc21	.	.
O=S(=O)(c1ccc(F)c(F)c1)N1CCc2nc(-c3ccccc3)ncc2C1	.	.
COc1ccc(C)cc1NC(=O)c1cc(C)n(CCN(C)C)c1C	.	51.0
CC(CC(=O)N1CCN(c2cccc(Cl)c2)CC1)c1ccccc1 (configuration not stated)	.	.
CN1c2cc(C(=O)N3CCN(c4ccccc4Cl)CC3)ccc2C(=O)N2CCCCC21 (configuration not stated)	.	.
